As usually defined, the inhibition is the change of the read-out against control, counted positive when it falls.

Values without a mark were called inactive. No rule for the calls is given here.

In this test the target is Lethal factor (Bacillus anthracis) (UniProt P15917). The test can be described thus: Bacillus anthracis lethal factor inhibition, microsphere flow cytometry protease assay, validation at 10 µM (AID 588461). Conditions: multiplex microsphere protease cleavage assay, stronger effect = higher value. (A flow cytometer gives signals particle by particle.)
Lethal factor (Bacillus anthracis), sequence (P15917 whole entry, looked up): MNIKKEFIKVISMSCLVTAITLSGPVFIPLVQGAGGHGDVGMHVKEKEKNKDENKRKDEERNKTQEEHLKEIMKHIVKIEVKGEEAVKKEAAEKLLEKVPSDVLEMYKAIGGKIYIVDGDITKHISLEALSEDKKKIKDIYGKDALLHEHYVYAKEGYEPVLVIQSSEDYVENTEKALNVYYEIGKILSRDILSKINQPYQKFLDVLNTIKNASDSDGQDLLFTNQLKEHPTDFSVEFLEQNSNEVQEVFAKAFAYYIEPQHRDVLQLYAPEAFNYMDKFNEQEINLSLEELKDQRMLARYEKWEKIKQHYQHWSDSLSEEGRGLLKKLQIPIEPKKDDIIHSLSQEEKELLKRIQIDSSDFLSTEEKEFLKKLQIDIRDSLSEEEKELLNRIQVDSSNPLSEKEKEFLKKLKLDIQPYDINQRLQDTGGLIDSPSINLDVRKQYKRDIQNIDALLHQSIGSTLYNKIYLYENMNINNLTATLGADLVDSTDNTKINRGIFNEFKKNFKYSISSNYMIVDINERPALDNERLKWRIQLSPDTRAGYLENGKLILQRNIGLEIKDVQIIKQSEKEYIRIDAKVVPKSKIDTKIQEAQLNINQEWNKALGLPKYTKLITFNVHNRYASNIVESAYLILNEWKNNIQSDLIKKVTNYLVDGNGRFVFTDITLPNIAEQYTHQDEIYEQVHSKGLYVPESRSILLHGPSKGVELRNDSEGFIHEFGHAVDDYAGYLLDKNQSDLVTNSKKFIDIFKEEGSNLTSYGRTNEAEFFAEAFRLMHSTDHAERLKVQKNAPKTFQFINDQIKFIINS
As to `CC1CNCCN1S(=O)(=O)c1cccc2cnccc12` (configuration not stated), the inhibition was 1.6%.

For `CSc1ccc(/C=N/N2CCN(Cc3ccc(C)cc3C)CC2)cc1`, the inhibition is -0.3%. As for `C[C@]12CCC(=O)C=C1CC[C@@H]1[C@@H]2CC[C@@]2(C)[C@H]1CC[C@]2(O)C(=O)CO`, the inhibition is -1.7%. As for `CCN1CCn2c3c(c4cc(Cl)ccc42)CCCC31` (configuration not stated), the figure is -8.7%; as for `CNC(=O)Oc1ccc2c(c1)[C@]1(C)CCN(C)[C@@H]1N2C`, 0.5%; as for `CCOC(=O)c1cnc2ccc(C(=O)OC)cc2c1Nc1ccc2c(c1)OCCO2`, -1.2%. Next, `NC(=O)c1ncn([C@@H]2O[C@H](CO)[C@@H](O)[C@H]2O)c1O`: -13.3%; `O=C(CS(=O)(=O)Cc1ccccc1)NCc1ccc2c(c1)OCO2`: -6.5%; `CCc1cc2c(=O)c(-c3nc4ccccc4n3C)coc2c(CN2CCN(C)CC2)c1O`: -2.8%. Next, `O=C(CCc1ccccc1)Nc1ccccc1C(F)(F)F`: 0.5%; `COc1cc([C@@H]2c3cc4c(cc3[C@H](O)[C@H]3COC(=O)[C@H]23)OCO4)cc(OC)c1OC`: -2.8%.

With `OCC1(CCOc2ccccc2)CCN(CCCn2cccn2)CC1`, the inhibition is -1.4%. Consider `COc1cc(=O)n(C)c2ccccc12`, for which the inhibition is -7.3%.

Consider `NS(=O)(=O)c1cc2c(cc1C(F)(F)F)NCNS2(=O)=O`, for which the inhibition is 5.4%.

With `Nc1ccc(N=Nc2ccccc2)c(N)n1`, the inhibition is -0.6%. Next, `COc1cc(C2CC(=O)NC3=C2C(=O)CC(C)(C)C3)ccc1O` (configuration not stated): 0%; `CC(C)NS(=O)(=O)c1ccc(OCC(=O)Nc2cccc(F)c2)cc1`: -0.8%; `CC(COc1ccccc1)NC(C)C(O)c1ccc(O)cc1` (configuration not stated): 0.2%. As to `O=C(c1ccc(O)cc1)c1ccc(O)cc1O`, the inhibition is -0.6%. As for `CCOc1ccc(CCn2c(-c3ccco3)nc3ccccc3c2=O)cc1OCC`, the figure is 11.4%; as for `C[C@H](NC(=O)Nc1ccccc1F)C(=O)O`, -3.2%. Next, `Cc1cc(C)c(NC(=O)NC(=O)C(Cl)(Cl)Cl)c(C)c1`: -3.8%.
